# Assay results reported in ChEMBL document CHEMBL1961873, “Compounds: GSK PKIS; Assays: Nanosyn kinase panel” (2012).
# Legend:
# [1] = target: T1, Ephrin type-B receptor 2 (Homo sapiens) (UniProt P29323); conditions: at 1 µM
# T1 sequence (whole entry): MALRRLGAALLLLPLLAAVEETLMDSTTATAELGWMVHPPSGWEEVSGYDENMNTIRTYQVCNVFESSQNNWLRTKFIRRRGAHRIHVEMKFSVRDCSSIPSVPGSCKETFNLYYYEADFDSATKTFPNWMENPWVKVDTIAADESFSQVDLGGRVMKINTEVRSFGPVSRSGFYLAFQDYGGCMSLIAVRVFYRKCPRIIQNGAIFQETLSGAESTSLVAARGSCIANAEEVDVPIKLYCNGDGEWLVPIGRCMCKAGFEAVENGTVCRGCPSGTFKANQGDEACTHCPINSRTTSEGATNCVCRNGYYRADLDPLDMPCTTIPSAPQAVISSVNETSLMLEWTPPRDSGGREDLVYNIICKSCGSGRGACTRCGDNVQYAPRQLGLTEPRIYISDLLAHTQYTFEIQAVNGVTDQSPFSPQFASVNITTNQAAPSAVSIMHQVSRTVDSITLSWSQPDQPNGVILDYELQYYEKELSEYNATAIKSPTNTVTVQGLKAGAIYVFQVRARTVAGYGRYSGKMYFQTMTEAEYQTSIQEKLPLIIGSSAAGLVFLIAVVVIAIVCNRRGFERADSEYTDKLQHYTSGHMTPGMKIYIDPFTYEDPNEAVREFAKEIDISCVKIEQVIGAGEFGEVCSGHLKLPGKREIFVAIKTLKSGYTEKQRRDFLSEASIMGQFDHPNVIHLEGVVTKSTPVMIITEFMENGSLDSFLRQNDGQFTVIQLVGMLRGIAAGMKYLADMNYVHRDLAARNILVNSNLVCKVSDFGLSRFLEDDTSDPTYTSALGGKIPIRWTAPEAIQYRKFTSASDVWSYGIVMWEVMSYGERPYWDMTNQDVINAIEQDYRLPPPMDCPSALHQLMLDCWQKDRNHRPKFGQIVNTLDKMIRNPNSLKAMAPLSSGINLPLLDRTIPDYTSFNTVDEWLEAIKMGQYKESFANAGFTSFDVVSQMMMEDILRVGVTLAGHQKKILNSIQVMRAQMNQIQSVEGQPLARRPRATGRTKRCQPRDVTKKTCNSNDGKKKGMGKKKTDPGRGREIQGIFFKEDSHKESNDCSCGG
# [2] = target: T2, Ephrin type-B receptor 3 (Homo sapiens) (UniProt P54753); conditions: at 0.1 µM
# T2 sequence (whole entry): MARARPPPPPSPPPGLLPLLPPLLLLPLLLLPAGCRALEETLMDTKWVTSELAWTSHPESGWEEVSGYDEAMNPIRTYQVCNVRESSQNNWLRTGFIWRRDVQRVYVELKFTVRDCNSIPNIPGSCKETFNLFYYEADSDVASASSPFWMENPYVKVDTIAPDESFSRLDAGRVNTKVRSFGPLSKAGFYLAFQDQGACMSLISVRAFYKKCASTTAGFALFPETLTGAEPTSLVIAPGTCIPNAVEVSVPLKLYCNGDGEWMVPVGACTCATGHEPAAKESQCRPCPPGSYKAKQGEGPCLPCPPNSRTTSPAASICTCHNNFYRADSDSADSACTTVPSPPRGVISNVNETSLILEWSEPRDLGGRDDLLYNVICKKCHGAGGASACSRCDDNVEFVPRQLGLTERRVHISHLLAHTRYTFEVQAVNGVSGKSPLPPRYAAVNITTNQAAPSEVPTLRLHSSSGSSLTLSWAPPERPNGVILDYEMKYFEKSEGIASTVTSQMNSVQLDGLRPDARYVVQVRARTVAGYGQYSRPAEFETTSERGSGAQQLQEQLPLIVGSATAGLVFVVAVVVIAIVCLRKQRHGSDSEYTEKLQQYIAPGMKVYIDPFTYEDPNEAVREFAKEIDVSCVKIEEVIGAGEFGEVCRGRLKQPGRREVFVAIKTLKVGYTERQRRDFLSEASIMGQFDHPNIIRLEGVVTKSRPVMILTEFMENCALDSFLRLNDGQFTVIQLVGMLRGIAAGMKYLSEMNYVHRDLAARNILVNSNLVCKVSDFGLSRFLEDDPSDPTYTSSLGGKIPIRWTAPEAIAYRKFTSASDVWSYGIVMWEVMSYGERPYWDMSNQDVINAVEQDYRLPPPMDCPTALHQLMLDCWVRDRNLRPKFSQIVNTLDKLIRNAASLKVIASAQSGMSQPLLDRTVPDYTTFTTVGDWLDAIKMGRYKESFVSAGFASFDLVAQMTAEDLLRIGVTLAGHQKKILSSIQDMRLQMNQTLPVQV
# [3] = target: T2, Ephrin type-B receptor 3 (Homo sapiens); conditions: at 1 µM
# [4] = target: T3, Ephrin type-B receptor 4 (Homo sapiens) (UniProt P54760); conditions: at 0.1 µM
# T3 sequence (whole entry): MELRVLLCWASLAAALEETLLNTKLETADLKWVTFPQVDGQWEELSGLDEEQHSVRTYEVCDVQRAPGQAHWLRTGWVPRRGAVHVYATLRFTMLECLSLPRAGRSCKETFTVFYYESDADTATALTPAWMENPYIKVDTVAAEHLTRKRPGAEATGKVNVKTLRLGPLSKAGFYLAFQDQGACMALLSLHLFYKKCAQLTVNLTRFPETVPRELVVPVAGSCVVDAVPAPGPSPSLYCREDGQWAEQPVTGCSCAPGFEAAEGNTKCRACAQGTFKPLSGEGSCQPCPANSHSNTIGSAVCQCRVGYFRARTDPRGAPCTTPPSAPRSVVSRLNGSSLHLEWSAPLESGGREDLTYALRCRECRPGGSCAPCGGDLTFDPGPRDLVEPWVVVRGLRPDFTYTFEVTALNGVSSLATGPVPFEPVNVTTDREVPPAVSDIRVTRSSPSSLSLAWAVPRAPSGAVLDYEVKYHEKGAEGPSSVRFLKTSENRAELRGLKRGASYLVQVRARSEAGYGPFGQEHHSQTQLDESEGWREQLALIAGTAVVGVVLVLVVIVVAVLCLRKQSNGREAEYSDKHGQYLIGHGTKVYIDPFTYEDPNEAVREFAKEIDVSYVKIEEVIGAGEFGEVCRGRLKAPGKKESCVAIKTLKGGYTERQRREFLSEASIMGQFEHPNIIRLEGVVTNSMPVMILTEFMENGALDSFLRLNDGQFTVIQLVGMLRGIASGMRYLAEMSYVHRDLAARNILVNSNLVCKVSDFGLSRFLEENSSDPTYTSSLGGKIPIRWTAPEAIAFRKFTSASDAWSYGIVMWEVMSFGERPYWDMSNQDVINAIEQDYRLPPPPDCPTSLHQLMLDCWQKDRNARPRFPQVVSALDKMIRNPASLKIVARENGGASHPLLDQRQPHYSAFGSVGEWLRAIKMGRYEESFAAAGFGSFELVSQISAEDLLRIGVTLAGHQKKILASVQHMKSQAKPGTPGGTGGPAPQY
# [5] = target: T3, Ephrin type-B receptor 4 (Homo sapiens); conditions: at 1 µM
# [6] = target: Receptor tyrosine-protein kinase erbB-2 (Homo sapiens) (UniProt P04626); conditions: at 0.1 µM
# [7] = target: Receptor tyrosine-protein kinase erbB-2 (Homo sapiens) (UniProt P04626); conditions: at 1 µM
# [8] = target: Receptor tyrosine-protein kinase erbB-4 (Homo sapiens) (UniProt Q15303); conditions: at 0.1 µM
# [9] = target: Receptor tyrosine-protein kinase erbB-4 (Homo sapiens) (UniProt Q15303); conditions: at 1 µM
# [10] = target: Tyrosine-protein kinase Fer (Homo sapiens) (UniProt P16591); conditions: at 0.1 µM
# [11] = target: Tyrosine-protein kinase Fer (Homo sapiens) (UniProt P16591); conditions: at 1 µM
# [12] = target: Tyrosine-protein kinase Fes/Fps (Homo sapiens) (UniProt P07332); conditions: at 0.1 µM
# [13] = target: Tyrosine-protein kinase Fes/Fps (Homo sapiens) (UniProt P07332); conditions: at 1 µM
# [14] = target: Fibroblast growth factor receptor 1 (Homo sapiens) (UniProt P11362); conditions: at 0.1 µM
# [15] = target: Fibroblast growth factor receptor 1 (Homo sapiens) (UniProt P11362); conditions: at 1 µM
# [16] = target: Fibroblast growth factor receptor 2 (Homo sapiens) (UniProt P21802); conditions: at 0.1 µM
# [17] = target: Fibroblast growth factor receptor 2 (Homo sapiens) (UniProt P21802); conditions: at 1 µM
# [18] = target: Fibroblast growth factor receptor 3 (Homo sapiens) (UniProt P22607); conditions: at 0.1 µM
# [19] = target: Fibroblast growth factor receptor 3 (Homo sapiens) (UniProt P22607); conditions: at 1 µM
# [20] = target: Fibroblast growth factor receptor 4 (Homo sapiens) (UniProt P22455); conditions: at 0.1 µM;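 further: values are mean percent inhibition of FGFR4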
# Chain of Tyrosine-protein kinase Fer (Homo sapiens) (P16591 whole entry, looked up): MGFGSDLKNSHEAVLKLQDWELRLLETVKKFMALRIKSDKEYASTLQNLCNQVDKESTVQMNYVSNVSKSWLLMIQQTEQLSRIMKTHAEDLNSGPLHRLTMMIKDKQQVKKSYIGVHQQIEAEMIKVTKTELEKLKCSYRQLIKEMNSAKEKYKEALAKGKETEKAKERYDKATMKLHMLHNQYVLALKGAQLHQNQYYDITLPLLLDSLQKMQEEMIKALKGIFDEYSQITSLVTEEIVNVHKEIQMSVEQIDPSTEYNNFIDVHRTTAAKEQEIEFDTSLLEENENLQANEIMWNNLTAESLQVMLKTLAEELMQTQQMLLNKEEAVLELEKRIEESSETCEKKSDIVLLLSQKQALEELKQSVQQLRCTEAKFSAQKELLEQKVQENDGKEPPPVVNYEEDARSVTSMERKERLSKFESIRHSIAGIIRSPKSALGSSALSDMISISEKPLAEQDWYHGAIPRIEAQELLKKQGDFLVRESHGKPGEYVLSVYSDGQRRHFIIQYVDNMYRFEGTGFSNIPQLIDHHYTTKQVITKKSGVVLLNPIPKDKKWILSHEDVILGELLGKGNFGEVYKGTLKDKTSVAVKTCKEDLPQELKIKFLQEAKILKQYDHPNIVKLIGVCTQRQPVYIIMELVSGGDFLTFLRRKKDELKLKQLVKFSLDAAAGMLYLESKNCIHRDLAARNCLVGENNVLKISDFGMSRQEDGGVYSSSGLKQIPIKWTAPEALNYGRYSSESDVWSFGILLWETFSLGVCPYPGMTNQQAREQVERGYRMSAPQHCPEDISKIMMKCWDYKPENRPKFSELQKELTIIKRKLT
# Chain of Fibroblast growth factor receptor 2 (Homo sapiens) (P21802 22-821 limits assumed): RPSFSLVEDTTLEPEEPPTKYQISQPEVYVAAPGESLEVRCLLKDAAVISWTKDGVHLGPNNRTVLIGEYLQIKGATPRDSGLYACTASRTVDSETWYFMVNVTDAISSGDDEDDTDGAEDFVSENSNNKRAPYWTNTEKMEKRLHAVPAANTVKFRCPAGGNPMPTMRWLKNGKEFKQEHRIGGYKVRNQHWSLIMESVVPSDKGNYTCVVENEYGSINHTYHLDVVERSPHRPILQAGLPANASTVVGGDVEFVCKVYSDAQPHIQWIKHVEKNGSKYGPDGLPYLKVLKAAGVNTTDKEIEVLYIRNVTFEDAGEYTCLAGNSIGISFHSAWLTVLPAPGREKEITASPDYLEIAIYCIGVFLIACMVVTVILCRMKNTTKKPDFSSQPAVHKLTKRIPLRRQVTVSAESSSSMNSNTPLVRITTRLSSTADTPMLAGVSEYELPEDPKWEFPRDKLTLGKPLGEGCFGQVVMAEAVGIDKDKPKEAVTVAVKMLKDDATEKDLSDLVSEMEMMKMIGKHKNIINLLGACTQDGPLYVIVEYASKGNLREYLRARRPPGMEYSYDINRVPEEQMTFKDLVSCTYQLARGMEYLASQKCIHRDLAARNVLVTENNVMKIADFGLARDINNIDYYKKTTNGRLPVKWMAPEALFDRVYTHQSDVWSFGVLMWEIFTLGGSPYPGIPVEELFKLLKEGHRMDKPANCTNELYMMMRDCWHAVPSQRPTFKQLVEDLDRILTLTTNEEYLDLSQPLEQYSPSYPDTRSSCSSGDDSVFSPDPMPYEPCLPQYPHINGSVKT
# Chain of Fibroblast growth factor receptor 1 (Homo sapiens) (P11362 22-822 limits assumed): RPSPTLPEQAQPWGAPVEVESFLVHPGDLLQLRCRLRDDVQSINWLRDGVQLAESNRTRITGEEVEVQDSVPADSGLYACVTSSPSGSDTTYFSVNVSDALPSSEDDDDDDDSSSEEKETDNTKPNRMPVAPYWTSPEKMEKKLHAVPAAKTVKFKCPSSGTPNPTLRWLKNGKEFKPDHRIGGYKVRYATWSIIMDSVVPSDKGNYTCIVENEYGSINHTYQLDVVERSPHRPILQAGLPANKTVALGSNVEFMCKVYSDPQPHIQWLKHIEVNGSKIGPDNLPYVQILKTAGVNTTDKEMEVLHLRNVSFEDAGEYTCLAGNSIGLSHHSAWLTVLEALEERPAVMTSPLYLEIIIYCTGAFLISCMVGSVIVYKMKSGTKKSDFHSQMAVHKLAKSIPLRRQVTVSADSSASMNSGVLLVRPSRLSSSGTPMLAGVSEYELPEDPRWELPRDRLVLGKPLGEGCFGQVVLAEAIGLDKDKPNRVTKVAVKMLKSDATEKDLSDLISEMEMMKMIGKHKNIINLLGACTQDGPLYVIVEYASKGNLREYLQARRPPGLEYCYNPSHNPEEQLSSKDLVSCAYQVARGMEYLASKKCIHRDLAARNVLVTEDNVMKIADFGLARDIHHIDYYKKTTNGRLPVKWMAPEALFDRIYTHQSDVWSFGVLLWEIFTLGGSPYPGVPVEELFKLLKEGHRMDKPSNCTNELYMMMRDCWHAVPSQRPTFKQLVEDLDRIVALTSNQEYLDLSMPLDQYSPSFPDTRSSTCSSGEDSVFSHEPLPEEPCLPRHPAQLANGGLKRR
# Chain of Receptor tyrosine-protein kinase erbB-2 (Homo sapiens) (P04626 whole entry): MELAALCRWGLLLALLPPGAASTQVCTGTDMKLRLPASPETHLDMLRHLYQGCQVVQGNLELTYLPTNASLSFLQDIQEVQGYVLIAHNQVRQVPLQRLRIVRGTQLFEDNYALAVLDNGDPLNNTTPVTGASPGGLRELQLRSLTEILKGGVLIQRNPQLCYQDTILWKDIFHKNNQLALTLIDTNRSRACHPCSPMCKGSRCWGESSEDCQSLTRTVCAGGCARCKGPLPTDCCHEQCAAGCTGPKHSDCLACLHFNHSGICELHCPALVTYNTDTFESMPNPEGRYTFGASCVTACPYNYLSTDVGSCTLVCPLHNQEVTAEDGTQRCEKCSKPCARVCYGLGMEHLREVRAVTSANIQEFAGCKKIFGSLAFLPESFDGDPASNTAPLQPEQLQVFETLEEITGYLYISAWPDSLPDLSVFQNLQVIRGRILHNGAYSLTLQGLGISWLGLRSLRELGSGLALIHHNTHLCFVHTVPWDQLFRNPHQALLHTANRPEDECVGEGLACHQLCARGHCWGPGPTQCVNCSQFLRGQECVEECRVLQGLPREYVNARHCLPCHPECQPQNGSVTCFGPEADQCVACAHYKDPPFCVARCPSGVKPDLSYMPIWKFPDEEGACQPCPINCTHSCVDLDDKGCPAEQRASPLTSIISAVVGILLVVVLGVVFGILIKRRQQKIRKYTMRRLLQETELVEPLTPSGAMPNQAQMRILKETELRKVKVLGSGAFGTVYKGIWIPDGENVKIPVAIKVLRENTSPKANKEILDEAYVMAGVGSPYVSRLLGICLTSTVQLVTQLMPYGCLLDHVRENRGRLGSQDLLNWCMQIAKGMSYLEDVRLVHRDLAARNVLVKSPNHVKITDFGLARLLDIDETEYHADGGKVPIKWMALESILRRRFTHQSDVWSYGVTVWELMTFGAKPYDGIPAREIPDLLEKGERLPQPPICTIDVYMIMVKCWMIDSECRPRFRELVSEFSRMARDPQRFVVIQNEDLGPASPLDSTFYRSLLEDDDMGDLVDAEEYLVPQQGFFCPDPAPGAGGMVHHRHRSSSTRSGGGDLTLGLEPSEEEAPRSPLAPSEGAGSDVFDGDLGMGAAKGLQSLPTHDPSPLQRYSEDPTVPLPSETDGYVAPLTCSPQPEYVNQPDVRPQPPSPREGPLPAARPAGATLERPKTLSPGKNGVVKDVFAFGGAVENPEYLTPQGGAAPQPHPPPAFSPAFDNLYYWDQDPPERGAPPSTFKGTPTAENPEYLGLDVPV
# Chain of Fibroblast growth factor receptor 3 (Homo sapiens) (P22607 23-806 limits assumed): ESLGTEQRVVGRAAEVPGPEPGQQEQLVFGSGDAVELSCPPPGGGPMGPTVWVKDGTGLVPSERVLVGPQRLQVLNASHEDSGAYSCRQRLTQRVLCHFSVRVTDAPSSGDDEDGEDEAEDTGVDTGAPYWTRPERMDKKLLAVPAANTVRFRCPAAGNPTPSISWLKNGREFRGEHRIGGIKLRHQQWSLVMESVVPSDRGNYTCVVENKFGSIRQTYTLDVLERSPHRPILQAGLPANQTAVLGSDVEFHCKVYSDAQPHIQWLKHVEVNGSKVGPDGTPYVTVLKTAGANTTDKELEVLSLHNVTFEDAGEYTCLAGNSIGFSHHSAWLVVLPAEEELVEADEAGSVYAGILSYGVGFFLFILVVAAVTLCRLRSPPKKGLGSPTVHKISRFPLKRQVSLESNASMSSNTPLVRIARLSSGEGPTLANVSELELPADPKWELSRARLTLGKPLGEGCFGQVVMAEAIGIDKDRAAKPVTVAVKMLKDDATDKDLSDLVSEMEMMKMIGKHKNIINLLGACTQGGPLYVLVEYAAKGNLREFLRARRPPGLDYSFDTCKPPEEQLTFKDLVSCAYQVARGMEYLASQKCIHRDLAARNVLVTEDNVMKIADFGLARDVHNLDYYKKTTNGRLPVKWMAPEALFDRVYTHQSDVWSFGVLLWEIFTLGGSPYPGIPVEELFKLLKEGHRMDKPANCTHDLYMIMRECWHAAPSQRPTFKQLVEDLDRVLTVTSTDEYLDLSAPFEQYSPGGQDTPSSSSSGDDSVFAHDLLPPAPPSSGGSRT
SMILES,inhibition [1] [%],inhibition [2] [%],inhibition [3] [%],inhibition [4] [%],inhibition [5] [%],inhibition [6] [%],inhibition [7] [%],inhibition [8] [%],inhibition [9] [%],inhibition [10] [%],inhibition [11] [%],inhibition [12] [%],inhibition [13] [%],inhibition [14] [%],inhibition [15] [%],inhibition [16] [%],inhibition [17] [%],inhibition [18] [%],inhibition [19] [%],inhibition [20] [%]
Nc1nccc(-c2c(-c3ccc(F)cc3)ncn2C2CCC(O)CC2)n1 (centres undefined),35.9,1.08,32.1,2.5,14.7,-3.17,4.64,6.79,45.9,5.39,19.8,-2.78,-2.56,0.56,11.3,-2.57,1.23,-0.35,1.39,2.77
CCc1ccc(Oc2nccc(-c3c(-c4ccc(F)cc4)ncn3C3CCNCC3)n2)cc1,9.06,4.55,4.56,1.97,3.15,1.55,7.71,7.62,11.6,-1.66,3.15,3.41,3.8,7.59,4.77,9.05,5.8,7.97,5,7.02
COc1ccc(C2=C(N3CCc4ccccc43)C(=O)NC2=O)cc1,11.3,3.73,6.05,3.74,4.2,4.12,2.07,8.75,12.9,5.39,4.91,3.03,5.04,4.17,8.02,4.11,6.4,8.71,8.26,2.43
O=C(Nc1ccc(Oc2ccc3[nH]c(NC(=O)c4ccccc4)nc3c2)cc1)Nc1cc(C(F)(F)F)ccc1F,61.8,5.05,8.33,3.63,27.5,2.77,4.41,6.9,9.12,1.59,7.9,2.28,2.49,2.35,6.8,2.19,18.8,7.91,6.31,-0.39
Fc1ccc(-c2ncn(C3CCNCC3)c2-c2ccnc(Oc3ccc4c(c3)OCO4)n2)cc1,16.5,5.97,3.71,1.53,3.9,-0.35,12,10.6,19.3,6.11,10.4,4.19,3.36,3.51,11.8,6.16,12,6.95,9.41,–
COc1cc(Nc2ncc3c(C)nc(-c4cccc(C(F)(F)F)c4)n3n2)cc(OC)c1OC,57.1,6.46,3.53,5.85,31.1,0.82,3.68,5.34,8.32,3.27,16.6,2.74,4.66,0.79,3.96,1.87,10.6,3.25,4.79,0.66
CN(c1ccc(NC(=O)Nc2c(Cl)cccc2Cl)cc1)c1ccnc(Nc2cccc(CS(C)(=O)=O)c2)n1,27.3,2.02,4.62,2.86,8.72,1.88,7.2,11.2,17.1,51.9,77.2,11.1,22.5,6.14,-0.4,3.91,13.4,0.14,5.59,2.62
Fc1ccc(-c2ncn(C3CCNCC3)c2-c2ccnc(Oc3ccc(Oc4ccccc4)cc3)n2)cc1,7.3,4.75,2.76,2.74,2.19,3.95,2.11,6.47,9.01,1.51,5.54,3.48,4.42,6.98,2.81,6.96,5.56,7.61,5.27,-7.37
CCc1nccc2c1nc(-c1nonc1N)n2CC,-7.41,2.73,-3.8,1.19,1.5,-0.18,-3.91,8.55,9.58,5.29,7.31,0.14,1.26,-0.52,-4.23,-1.59,3.19,-0.24,2.1,-1.31
CCc1cccc(CC)c1/C=C/c1cncc(C(=O)NC)c1,11.1,3.73,2.63,1.12,1.84,0.13,-1.35,12.1,14.1,1.86,1.64,2.16,2.33,5.4,11.8,5.9,9.23,6.74,9.45,-1.16
Cc1ccc(NC(=O)c2ccoc2)cc1-c1ccc(C(=O)NCC2CC2)cc1,5.88,3.21,3.35,0.88,0.82,5.47,5.7,8.06,10.6,0.47,-0.39,2.83,1.55,11.2,3.99,0.64,3.44,2.69,5.14,1.47
